Source: the supplement of paper PMC10849652
Targets with a hit are over-represented here; the source holds about 7,900 in all. About 0.6% of all pairs of compound and target were hits. Values without a mark were called inactive.

Legend:
Assay in all cases: log2 fold change, soluble protein after heating vs DMSO (PISA); higher = thermal stabilisation; K562 cells, 10 uM, 30 min; active = over 0.2 and 3.5 SD of the protein, either way, in both replicates (recomputed)
saracatinib = compound: CN1CCN(CCOc2cc(OC3CCOCC3)c3c(Nc4c(Cl)ccc5c4OCO5)ncnc3c2)CC1 [saracatinib]
How it was run: (§1)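 Aliquots of K562 cells (2×10^6 cells/mL) treated with 10 μM compound for 30 min were heated for 3 min over 48°C-58°C. After pooling and extraction in PBS with 0.5% NP-40 at 4°C, soluble protein from a 21,000xg, 90 min spin was quantified by TMTpro 16plex LC-MS/MS with channel sums equalised. Thermal stability is expressed against control samples, from duplicates, as a log2 fold change.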

sotrastaurin = compound: CN1CCN(c2nc(C3=C(c4c[nH]c5ccccc45)C(=O)NC3=O)c3ccccc3n2)CC1 [sotrastaurin]
How it was run: as §1

alvocidib = compound: CN1CC[C@H](c2c(O)cc(O)c3c(=O)cc(-c4ccccc4Cl)oc23)[C@H](O)C1 [alvocidib]
How it was run: as §1

Tubastatin A = compound: CN1CCc2c(c3ccccc3n2Cc2ccc(C(=O)NO)cc2)C1 [Tubastatin A]
How it was run: as §1

[1] = compound: CNC(=O)C1=CC=CC=C1NC2=NC(=NC=C2Cl)NC3=C(C=C(C=C3)N4CCOCC4)OC
How it was run: as §1

defactinib = compound: CNC(=O)c1ccc(Nc2ncc(C(F)(F)F)c(NCc3nccnc3N(C)S(C)(=O)=O)n2)cc1 [defactinib]
How it was run: as §1

rucaparib = compound: CNCc1ccc(-c2[nH]c3cc(F)cc4c3c2CCNC4=O)cc1 [rucaparib]
How it was run: as §1

[2] = compound: CNc1nc(-c2ccc3c(N)n[nH]c3c2)cc(N2C[C@@H](C(=O)NC3CCCCC3)CC[C@H]2C)n1
How it was run: as §1

encorafenib = compound: COC(=O)N[C@@H](C)CNc1nccc(-c2cn(C(C)C)nc2-c2cc(Cl)cc(NS(C)(=O)=O)c2F)n1 [encorafenib]
How it was run: as §1

[3] = compound: COC(=O)[C@H](CCSC)NC(=O)C1=C(C=C(C=C1)NC[C@H](CS)N)C2=CC=CC=C2
How it was run: as §1

[4] = compound: COC1=CC=C(C=C1)CN2C=CC3=C2C=C(C=C3)C(=O)NO
How it was run: as §1

filanesib = compound: CON(C)C(=O)N1N=C(c2cc(F)ccc2F)S[C@@]1(CCCN)c1ccccc1 [filanesib]
How it was run: as §1

zotarolimus = compound: CO[C@H]1C[C@@H]2CC[C@@H](C)[C@@](O)(O2)C(=O)C(=O)N2CCCC[C@H]2C(=O)O[C@H]([C@H](C)C[C@@H]2CC[C@H](n3cnnn3)[C@H](OC)C2)CC(=O)[C@H](C)/C=C(\C)[C@@H](O)[C@@H](OC)C(=O)[C@H](C)C[C@H](C)/C=C/C=C/C=C/1C [zotarolimus]
How it was run: as §1

idasanutlin = compound: COc1cc(C(=O)O)ccc1NC(=O)[C@@H]1N[C@@H](CC(C)(C)C)[C@](C#N)(c2ccc(Cl)cc2F)[C@H]1c1cccc(Cl)c1F [idasanutlin]
How it was run: as §1

alisertib = compound: COc1cc(Nc2ncc3c(n2)-c2ccc(Cl)cc2C(c2c(F)cccc2OC)=NC3)ccc1C(=O)O [alisertib]
How it was run: as §1

[5] = compound: COc1cc2nc(-c3cc(F)ccc3O)nc(N[C@@H]3CNC[C@H]3C(C)(C)O)c2cc1OC
How it was run: as §1

gefitinib = compound: COc1cc2ncnc(Nc3ccc(F)c(Cl)c3)c2cc1OCCCN1CCOCC1 [gefitinib]
How it was run: as §1

[6] = compound: COc1cccc2cc(-c3nc([C@H]4CC[C@H](C(=O)O)CC4)n4ncnc(N)c34)[nH]c12
How it was run: as §1

lapatinib = compound: CS(=O)(=O)CCNCc1ccc(-c2ccc3ncnc(Nc4ccc(OCc5cccc(F)c5)c(Cl)c4)c3c2)o1 [lapatinib]
How it was run: as §1

pictilisib = compound: CS(=O)(=O)N1CCN(Cc2cc3nc(-c4cccc5[nH]ncc45)nc(N4CCOCC4)c3s2)CC1 [pictilisib]
How it was run: as §1

Sequence of UniProt O75554 (O75554 whole entry, looked up): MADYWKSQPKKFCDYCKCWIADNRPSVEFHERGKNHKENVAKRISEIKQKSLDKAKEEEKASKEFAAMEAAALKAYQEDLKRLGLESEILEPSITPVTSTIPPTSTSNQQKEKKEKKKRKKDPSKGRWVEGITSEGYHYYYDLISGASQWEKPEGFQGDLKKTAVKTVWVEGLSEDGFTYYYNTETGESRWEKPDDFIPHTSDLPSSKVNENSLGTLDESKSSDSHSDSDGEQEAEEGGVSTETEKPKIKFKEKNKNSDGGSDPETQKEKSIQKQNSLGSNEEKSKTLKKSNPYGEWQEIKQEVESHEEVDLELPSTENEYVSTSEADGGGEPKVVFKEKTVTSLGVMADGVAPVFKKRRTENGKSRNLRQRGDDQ
Sequence of UniProt A3KMH1 (A3KMH1 whole entry, looked up): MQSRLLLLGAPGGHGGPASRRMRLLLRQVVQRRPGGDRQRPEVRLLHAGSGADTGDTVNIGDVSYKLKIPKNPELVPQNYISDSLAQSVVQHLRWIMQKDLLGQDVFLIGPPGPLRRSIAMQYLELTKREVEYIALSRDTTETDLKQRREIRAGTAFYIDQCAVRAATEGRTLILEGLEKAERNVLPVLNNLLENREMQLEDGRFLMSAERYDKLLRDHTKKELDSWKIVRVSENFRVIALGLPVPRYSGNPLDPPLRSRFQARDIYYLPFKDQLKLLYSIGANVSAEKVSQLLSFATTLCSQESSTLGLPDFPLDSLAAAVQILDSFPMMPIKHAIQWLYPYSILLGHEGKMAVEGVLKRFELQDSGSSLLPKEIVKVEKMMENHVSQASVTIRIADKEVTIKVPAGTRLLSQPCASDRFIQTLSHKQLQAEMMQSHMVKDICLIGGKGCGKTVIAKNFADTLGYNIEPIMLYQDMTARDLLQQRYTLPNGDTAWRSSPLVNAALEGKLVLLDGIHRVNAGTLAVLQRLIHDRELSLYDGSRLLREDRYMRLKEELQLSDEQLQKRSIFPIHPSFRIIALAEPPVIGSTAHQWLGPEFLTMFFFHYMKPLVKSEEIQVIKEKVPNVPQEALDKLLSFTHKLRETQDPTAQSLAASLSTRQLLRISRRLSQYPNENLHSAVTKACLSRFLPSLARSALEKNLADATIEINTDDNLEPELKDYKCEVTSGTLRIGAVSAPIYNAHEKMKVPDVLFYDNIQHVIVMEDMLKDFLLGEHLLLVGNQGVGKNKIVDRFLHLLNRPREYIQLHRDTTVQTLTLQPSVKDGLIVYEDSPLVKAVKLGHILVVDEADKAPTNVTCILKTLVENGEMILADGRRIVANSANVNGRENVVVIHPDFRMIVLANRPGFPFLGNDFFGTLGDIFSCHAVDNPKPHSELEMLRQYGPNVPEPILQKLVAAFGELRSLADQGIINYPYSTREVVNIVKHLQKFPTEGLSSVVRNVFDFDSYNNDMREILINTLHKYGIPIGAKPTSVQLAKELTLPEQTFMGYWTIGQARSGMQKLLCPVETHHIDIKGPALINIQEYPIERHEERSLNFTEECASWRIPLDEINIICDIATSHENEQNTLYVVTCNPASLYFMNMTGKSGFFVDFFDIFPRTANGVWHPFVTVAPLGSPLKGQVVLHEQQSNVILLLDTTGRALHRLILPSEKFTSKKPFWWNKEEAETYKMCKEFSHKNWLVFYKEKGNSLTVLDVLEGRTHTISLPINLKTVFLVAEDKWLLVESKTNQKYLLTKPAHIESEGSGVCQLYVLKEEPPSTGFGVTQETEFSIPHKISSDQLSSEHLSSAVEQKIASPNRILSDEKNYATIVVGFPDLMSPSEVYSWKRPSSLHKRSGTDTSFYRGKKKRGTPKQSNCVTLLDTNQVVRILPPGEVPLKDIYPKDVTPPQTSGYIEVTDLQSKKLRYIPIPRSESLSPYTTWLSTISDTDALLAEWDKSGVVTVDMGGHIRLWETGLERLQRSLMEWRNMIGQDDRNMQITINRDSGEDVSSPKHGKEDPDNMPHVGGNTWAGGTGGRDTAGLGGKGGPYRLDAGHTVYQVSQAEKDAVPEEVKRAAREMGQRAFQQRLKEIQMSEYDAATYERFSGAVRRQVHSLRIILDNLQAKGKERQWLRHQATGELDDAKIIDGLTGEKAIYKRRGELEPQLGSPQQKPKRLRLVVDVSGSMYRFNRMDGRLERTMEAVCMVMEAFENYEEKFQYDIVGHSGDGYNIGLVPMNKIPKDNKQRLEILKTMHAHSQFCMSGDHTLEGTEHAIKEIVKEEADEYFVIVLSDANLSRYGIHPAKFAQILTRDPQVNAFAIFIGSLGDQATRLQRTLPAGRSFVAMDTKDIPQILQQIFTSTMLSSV
Sequence of UniProt Q9NX61 (Q9NX61 whole entry, looked up): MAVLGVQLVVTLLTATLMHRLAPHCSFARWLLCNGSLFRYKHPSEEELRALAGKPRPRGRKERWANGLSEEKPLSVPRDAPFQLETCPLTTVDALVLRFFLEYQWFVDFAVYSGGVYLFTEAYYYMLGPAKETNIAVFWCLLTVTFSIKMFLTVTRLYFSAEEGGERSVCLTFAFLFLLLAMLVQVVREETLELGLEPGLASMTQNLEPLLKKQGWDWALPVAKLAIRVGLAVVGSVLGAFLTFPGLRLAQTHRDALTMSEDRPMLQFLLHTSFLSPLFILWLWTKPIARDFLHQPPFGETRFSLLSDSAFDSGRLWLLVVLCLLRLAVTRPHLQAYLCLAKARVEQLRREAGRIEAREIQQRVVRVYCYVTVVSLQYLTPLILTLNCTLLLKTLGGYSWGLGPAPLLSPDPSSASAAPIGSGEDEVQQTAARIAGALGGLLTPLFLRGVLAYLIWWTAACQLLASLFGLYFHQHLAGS
Sequence of UniProt Q9P0T7 (Q9P0T7 whole entry, looked up): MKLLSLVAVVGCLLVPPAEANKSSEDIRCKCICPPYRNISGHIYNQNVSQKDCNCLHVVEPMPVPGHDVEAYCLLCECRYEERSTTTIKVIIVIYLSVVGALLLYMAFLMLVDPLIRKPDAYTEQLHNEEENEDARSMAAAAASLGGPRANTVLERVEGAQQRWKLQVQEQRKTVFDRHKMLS
Sequence of UniProt Q9H270 (Q9H270 whole entry, looked up): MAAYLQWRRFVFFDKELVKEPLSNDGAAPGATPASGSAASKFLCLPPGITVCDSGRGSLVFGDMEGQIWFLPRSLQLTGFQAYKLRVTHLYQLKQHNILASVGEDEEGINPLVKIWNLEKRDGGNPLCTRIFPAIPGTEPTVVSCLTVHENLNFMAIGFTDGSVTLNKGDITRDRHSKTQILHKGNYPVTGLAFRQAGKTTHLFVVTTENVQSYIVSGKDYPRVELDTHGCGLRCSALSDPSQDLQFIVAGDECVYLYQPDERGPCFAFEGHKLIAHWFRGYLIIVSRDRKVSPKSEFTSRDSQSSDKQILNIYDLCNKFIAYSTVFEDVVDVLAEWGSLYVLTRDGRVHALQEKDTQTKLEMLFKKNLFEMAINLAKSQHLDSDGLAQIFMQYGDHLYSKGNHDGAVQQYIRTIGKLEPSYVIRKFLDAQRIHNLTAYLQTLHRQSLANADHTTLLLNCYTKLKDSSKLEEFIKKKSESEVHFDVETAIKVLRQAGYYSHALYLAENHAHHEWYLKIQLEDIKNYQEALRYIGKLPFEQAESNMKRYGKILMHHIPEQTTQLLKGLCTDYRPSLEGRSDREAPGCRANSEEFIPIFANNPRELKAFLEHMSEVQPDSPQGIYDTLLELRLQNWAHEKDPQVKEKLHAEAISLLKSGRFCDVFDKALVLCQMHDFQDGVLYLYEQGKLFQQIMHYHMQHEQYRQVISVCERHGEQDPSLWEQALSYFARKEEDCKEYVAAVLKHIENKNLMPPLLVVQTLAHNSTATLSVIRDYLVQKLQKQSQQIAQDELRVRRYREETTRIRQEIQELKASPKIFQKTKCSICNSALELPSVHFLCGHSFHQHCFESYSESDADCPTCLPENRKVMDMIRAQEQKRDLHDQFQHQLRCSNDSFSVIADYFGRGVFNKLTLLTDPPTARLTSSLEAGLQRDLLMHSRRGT
Sequence of UniProt P13010 (P13010 whole entry, looked up): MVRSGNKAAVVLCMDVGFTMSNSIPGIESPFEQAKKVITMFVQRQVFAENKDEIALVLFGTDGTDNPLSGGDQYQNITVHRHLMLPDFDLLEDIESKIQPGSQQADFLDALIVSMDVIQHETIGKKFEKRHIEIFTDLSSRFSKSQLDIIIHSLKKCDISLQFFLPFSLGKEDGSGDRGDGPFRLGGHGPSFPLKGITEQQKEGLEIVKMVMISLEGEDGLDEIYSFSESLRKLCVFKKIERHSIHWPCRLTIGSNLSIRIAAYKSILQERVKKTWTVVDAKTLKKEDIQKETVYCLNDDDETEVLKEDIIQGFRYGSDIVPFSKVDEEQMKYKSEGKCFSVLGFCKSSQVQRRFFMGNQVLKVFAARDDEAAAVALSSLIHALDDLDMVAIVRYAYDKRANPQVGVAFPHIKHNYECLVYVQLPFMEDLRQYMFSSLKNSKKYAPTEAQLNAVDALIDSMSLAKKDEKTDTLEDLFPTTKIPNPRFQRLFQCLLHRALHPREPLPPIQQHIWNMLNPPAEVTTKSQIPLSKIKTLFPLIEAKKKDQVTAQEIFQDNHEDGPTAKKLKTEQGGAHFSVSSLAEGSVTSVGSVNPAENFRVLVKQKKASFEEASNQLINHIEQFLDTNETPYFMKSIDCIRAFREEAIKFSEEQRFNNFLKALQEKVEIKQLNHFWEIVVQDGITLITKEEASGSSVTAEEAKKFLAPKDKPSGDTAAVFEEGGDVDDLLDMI
Sequence of UniProt Q9Y5Z9 (Q9Y5Z9 whole entry, looked up): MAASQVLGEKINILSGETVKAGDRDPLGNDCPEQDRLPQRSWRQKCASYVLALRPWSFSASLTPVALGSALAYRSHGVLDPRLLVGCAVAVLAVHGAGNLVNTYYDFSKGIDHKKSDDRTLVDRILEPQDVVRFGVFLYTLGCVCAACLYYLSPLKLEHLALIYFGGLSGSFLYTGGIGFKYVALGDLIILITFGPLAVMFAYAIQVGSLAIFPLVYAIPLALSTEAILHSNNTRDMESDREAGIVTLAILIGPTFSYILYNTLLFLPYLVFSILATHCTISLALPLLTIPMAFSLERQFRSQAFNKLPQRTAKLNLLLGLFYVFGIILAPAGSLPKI

| Target | log2 fold change (saracatinib) | log2 fold change (sotrastaurin) | log2 fold change (alvocidib) | log2 fold change (Tubastatin A) | log2 fold change [1] | log2 fold change (defactinib) | log2 fold change (rucaparib) | log2 fold change [2] | log2 fold change (encorafenib) | log2 fold change [3] | log2 fold change [4] | log2 fold change (filanesib) | log2 fold change (zotarolimus) | log2 fold change (idasanutlin) | log2 fold change (alisertib) | log2 fold change [5] | log2 fold change (gefitinib) | log2 fold change [6] | log2 fold change (lapatinib) | log2 fold change (pictilisib) |
| --- | --- | --- | --- | --- | --- | --- | --- | --- | --- | --- | --- | --- | --- | --- | --- | --- | --- | --- | --- | --- |
| TRAPPC3 (UniProt O43617) | 0.063 | 0.001 | -0.071 | -0.026 | 0 | -0.072 | -0.056 | -0.014 | 0.015 | 0.013 | -0.141 | -0.069 | -0.037 | -0.025 | -0.055 | 0.012 | 0.007 | 0.067 | 0.023 | 0.023 |
| UPF3B (UniProt Q9BZI7) | -0.099 | 0.002 | 0.423 | 0.114 | 0.045 | 0.413 | 0.286 | 0.035 | 0.108 | 0.007 | -0.044 | 0.26 | -0.015 | 0.209 | -0.048 | 0.187 | 0.061 | -0.114 | 0.234 | -0.058 |
| VWA8 (UniProt A3KMH1) | -0.012 | -0.003 | -0.046 | 0.072 | 0.006 | -0.017 | 0.008 | -0.013 | 0.003 | -0.049 | -0.025 | -0.052 | -0.027 | -0.119 | -0.037 | 0.006 | 0.011 | 0.077 | 0 | 0.01 |
| TSG101 (UniProt Q99816) | -0.008 | -0.047 | -0.076 | 0 | 0.011 | -0.12 | -0.006 | -0.044 | -0.007 | -0.032 | 0 | -0.07 | 0.029 | -0.031 | -0.049 | 0.007 | 0.011 | 0.016 | -0.013 | 0.025 |
| TMEM9 (UniProt Q9P0T7) | 0.051 | -0.025 | -0.068 | 0.016 | 0.004 | -0.014 | 0.003 | 0.033 | 0.033 | 0.004 | -0.085 | -0.078 | 0.081 | 0.006 | -0.081 | -0.178 | -0.007 | 0.052 | 0.04 | 0.036 |
| WBP4 (UniProt O75554) | 0.113 | 0.012 | -0.032 | -0.02 | -0.015 | 0.012 | -0.031 | -0.019 | -0.046 | 0.045 | 0.001 | -0.082 | -0.025 | 0.022 | -0.042 | -0.009 | 0.014 | -0.003 | 0.05 | -0.139 |
| VPS11 (UniProt Q9H270) | -0.003 | -0.08 | -0.061 | 0.004 | -0.018 | -0.066 | 0.082 | -0.021 | 0.023 | -0.01 | -0.019 | -0.038 | 0.053 | -0.063 | -0.022 | -0.032 | -0.005 | -0.041 | -0.045 | -0.013 |
| XPO1 (UniProt O14980) | 0.003 | -0.088 | -0.096 | 0.001 | -0.028 | -0.093 | -0.012 | 0.02 | 0.094 | -0.041 | 0.074 | -0.121 | 0.004 | -0.123 | -0.003 | 0.023 | -0.032 | 0.001 | -0.023 | -0.071 |
| TMEM192 (UniProt Q8IY95) | 0.092 | -0.028 | 0.001 | 0.035 | 0.015 | -0.016 | -0.01 | -0.033 | -0.02 | 0.036 | -0.036 | -0.162 | -0.047 | 0.037 | -0.048 | -0.009 | -0.047 | 0.099 | -0.02 | 0.038 |
| TMEM161A (UniProt Q9NX61) | 0.011 | 0.027 | -0.027 | 0.039 | -0.108 | 0.03 | -0.106 | -0.029 | 0.106 | 0.058 | -0.021 | -0.148 | -0.072 | -0.167 | 0.009 | -0.033 | -0.01 | 0.051 | 0.075 | -0.106 |
| TUBA4A (UniProt P68366) | 0.045 | -0.012 | -0.048 | -0.051 | -0.039 | -0.024 | -0.046 | 0.038 | -0.012 | 0.013 | 0.032 | -0.108 | 0.044 | -0.108 | -0.027 | -0.043 | 0.019 | 0.071 | 0.04 | 0.04 |
| TTC38 (UniProt Q5R3I4) | -0.045 | 0.086 | -0.132 | 0.578 (active) | -0.062 | -0.262 | 0.435 | 0.293 | -0.02 | -0.011 | -0.067 | -0.023 | 0.034 | -0.093 | 0.065 | 0.081 | 0.013 | -0.003 | -0.054 | -0.041 |
| WASH2P (UniProt Q6VEQ5) | 0.009 | -0.08 | -0.018 | -0.059 | 0.02 | -0.004 | -0.011 | -0.037 | 0.004 | 0.007 | 0.007 | -0.067 | -0.029 | -0.055 | -0.027 | 0.067 | 0.001 | -0.036 | 0.016 | 0.053 |
| TPR (UniProt P12270) | 0.152 | -0.147 | -0.012 | -0.035 | 0.239 | 0.005 | -0.043 | -0.112 | -0.047 | 0.023 | -0.048 | 0.115 | 0.049 | 0.055 | -0.076 | 0.065 | -0.056 | -0.06 | 0.044 | 0.036 |
| XRCC5 (UniProt P13010) | -0.057 | -0.332 | -0.214 | 0.173 | -0.032 | -0.37 | 0.07 | 0.048 | 0.21 | -0.067 | 0.19 | -0.049 | 0.087 | 0.014 | 0.061 | -0.232 | 0.076 | -0.087 | 0.024 | -0.047 |
| UBIAD1 (UniProt Q9Y5Z9) | 0.003 | 0.208 | 0.021 | -0.078 | 0.054 | 0.002 | 0.473 (active) | -0.053 | -0.035 | -0.039 | -0.063 | -0.038 | -0.246 | -0.039 | -0.054 | -0.008 | 0.077 | 0.013 | 0.082 | 0.103 |
